Measured values: PubChem BioAssay (NCI)
This is part of a sample that, as a whole, favours compounds with a hit. Of some 79,000 tested, about 15% had one in any assay. A number with no mark means an inactive call. Activity calls are given as the source filed them. No stated cut-off is given here; in the data, active means growth inhibition above about 70%; inactive means the rest.

Experiments:
[1] = NCI Yeast Anticancer Drug Screen. Data for the rad50 strain (AID 155);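 further: 0% = growth of vehicle-only cultures of the same strain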; conditions: S. cerevisiae rad50 strain growth inhibition, stronger effect = higher value
How it was run: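 Genetically altered yeast (DNA repair pathway); compound treatment; growth inhibition vs vehicle ctrl.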

[2] = NCI Yeast Anticancer Drug Screen. Data for the mec2-1 strain (AID 157); conditions: S. cerevisiae mec2-1 strain, stronger effect = higher value
How it was run: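 Each compound was tested on mec2-1 yeast, a strain altered in DNA damage repair or cell cycle control. Growth inhibition is reported relative to vehicle.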

[3] = NCI Yeast Anticancer Drug Screen. Data for the sgs1 mgt1 strain (AID 161);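 further: 0% = growth of cultures given vehicle only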; conditions: S. cerevisiae sgs1 mgt1 strain, stronger effect = higher value
How it was run: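 Test agents were incubated with a DNA-repair-mutant yeast strain. Growth was then read and compared against vehicle-treated controls.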

[4] = NCI Yeast Anticancer Drug Screen. Data for the cln2 rad14 strain (AID 165);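 further: 0% = growth equal to vehicle treated cultures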; conditions: S. cerevisiae cln2 rad14 strain, stronger effect = higher value
How it was run: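 Test compounds were added to cln2 rad14 yeast cultures; inhibition of growth was then determined by comparison with vehicle treatment.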

[5] = NCI Yeast Anticancer Drug Screen. Data for the bub3 strain (AID 167); conditions: S. cerevisiae bub3 mutant strain, stronger effect = higher value
How it was run: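 Yeast carrying a defined mutation is treated with each compound, and growth is compared with that of vehicle-exposed cells to give inhibition.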

[6] = NCI Yeast Anticancer Drug Screen. Data for the mlh1 rad18 strain (AID 175); conditions: S. cerevisiae mlh1 rad18 strain growth inhibition, stronger effect = higher value
How it was run: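 Inhibition values reflect reduced growth of mutant yeast versus vehicle-treated controls following compound exposure; the mutations affect DNA damage repair.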

[7] = at 5.0 µM (retest, dose inferred, filed as 0.5)
[8] = at 50.0 µM (retest, dose inferred, filed as 5.0)

| SMILES | growth inhibition [1, 7] | growth inhibition [1, 8] | growth inhibition ([1]; at 50.0 µM) | growth inhibition [2, 7] | growth inhibition [2, 8] | growth inhibition ([2]; at 50.0 µM) | growth inhibition [3, 7] | growth inhibition [3, 8] | growth inhibition ([3]; at 50.0 µM) | growth inhibition [4, 7] | growth inhibition [4, 8] | growth inhibition ([4]; at 50.0 µM) | growth inhibition [5, 7] | growth inhibition [5, 8] | growth inhibition ([5]; at 50.0 µM) | growth inhibition [6, 7] | growth inhibition [6, 8] | growth inhibition ([6]; at 50.0 µM) |
| --- | --- | --- | --- | --- | --- | --- | --- | --- | --- | --- | --- | --- | --- | --- | --- | --- | --- | --- |
| CN(C)c1ccc(/C=C(\NC(=O)c2ccccc2)c2nc3ccccc3s2)cc1 | 35% | 96% (active) | 97.1% (active) | 20% | 97% (active) | 97.2% (active) | 61% | 97% (active) | 98% (active) | 17% | 95% (active) | 97.3% (active) | 37% | 97% (active) | 95% (active) | 27% | 96% (active) | 97% (active) |
| CC(=O)N(C)NC(=O)c1ccccc1 | 1% | -6% | 10.4% | -1% | 2% | -12.8% | 1% | -4% | -10.2% | -8% | 5% | 27.3% | -2% | -1% | 12.9% | 0% | -5% | -4.7% |
| CC1=CCC[C@@H]2C1(C)CCC(C)[C@@]2(C)CC1=CC(=O)C=CC1=O (stereo not given in full) | 18% | 95% (active) | 86.1% (active) | 27% | 96% (active) | 89.2% (active) | 52% | 95% (active) | 88.8% (active) | -12% | 92% (active) | 85.5% (active) | 14% | 93% (active) | 86.8% (active) | 40% | 92% (active) | 87% (active) |
| COC(OC)C1C2C3C=CC(C4C(=O)OC(=O)C34)C12 (stereo not given) | -5% | 0% | 76.5% (active) | -16% | -4% | 98.4% (active) | -15% | -13% | 29.4% | -2% | -5% | 98.3% (active) | 0% | 14% | 97.2% (active) | 6% | 2% | 98.6% (active) |
| O=CC1(c2ccc(Cl)cc2)NC(=O)NC1=O (stereo not given) | -1% | 1% | 3.45% | -1% | -3% | -1.7% | 2% | 2% | -9.45% | 3% | -14% | 83% (active) | -1% | -1% | -10.3% | -5% | -4% | 3.35% |
| Cc1ccc(-c2n[nH]c(=O)n2/N=C\c2ccccc2)cc1 | 21% | 38% | 40.9% | 18% | 25% | 21.9% | 28% | 39% | 50.1% | 12% | 31% | 15.2% | 4% | 23% | 23% | 17% | 44% | 59% |
| C=C1C(=O)OC(C)(C)C1c1ccc(Cl)c(Cl)c1 (stereo not given) | 25% | 99% (active) | 99.5% (active) | 35% | 99% (active) | 99.8% (active) | 39% | 99% (active) | 99.8% (active) | 18% | 97% (active) | 99.2% (active) | 37% | 99% (active) | 99.5% (active) | 38% | 98% (active) | 99.7% (active) |
| CC(C)Cn1cnc2c(SCc3ccccc3[N+](=O)[O-])nc(N)nc21 | 2% | -4% | 90% (active) | -4% | -2% | 96% (active) | 0% | -2% | 56% | -22% | -3% | 82.2% (active) | -1% | -4% | 96.8% (active) | 1% | 2% | 84.8% (active) |
| O=c1ccnc(Sc2ccc([N+](=O)[O-])cc2[N+](=O)[O-])[nH]1 | 16% | 94% (active) | 47.2% | 8% | 94% (active) | 54.6% | 2% | 87% (active) | 84% (active) | 1% | 74% (active) | 59.1% | -1% | 92% (active) | 52.5% | 2% | 93% (active) | 49.6% |
| CCCCCCCCCCCCCCC[N+]1(CC)CCCCC1 | 99% (active) | 99% (active) | 90.3% (active) | 97% (active) | 99% (active) | 90.8% (active) | 99% (active) | 99% (active) | 91.7% (active) | 99% (active) | 99% (active) | 90% (active) | 98% (active) | 99% (active) | 90.5% (active) | 98% (active) | 99% (active) | 89.2% (active) |
